These results are taken from PubChem BioAssay (EPA / NIEHS).

Read-out in test [1]: Interferon-gamma inducible Protein 10 (IP10), CXCL10 (gene 3627)
The test can be described thus: BSK_hDFCGF_IP10: BioMAP Diversity Plus: hDFCGF Assay for Interferon-gamma inducible Protein 10 (IP10) Biomarker Activity (AID 2283053). Particulars: primary human foreskin fibroblasts; actives raise or lower the signal. The procedure, abridged:
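Chemical-treated human skin fibroblasts (primary) were sampled at 24 h for IP-10 by ELISA. Both increases and decreases relative to DMSO were scored.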

Read-out in test [2]: Urokinase-type plasminogen activator receptor (uPAR), PLAUR (gene 5329)
Kind of test: BSK_CASM3C_uPAR: BioMAP Diversity Plus: CASM3C Assay for Urokinase-type plasminogen activator receptor (uPAR) Biomarker Activity (AID 2283054).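 Further: cell-surface uPAR protein level quantified by ELISA.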 To be noted: primary human coronary artery smooth muscle cells; actives raise or lower the signal.

Read-out in test [3]: Vascular cell adhesion molecule 1 (VCAM1), VCAM1 (gene 7412)
Kind of test: BSK_CASM3C_VCAM1: BioMAP Diversity Plus: CASM3C Assay for Vascular cell adhesion molecule 1 (VCAM1) Biomarker Activity (AID 2283055).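 Further: VCAM-1 protein level quantified by ELISA on the cells.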 To be noted: primary human coronary artery smooth muscle cells; actives raise or lower the signal.

Read-out in test [4]: Collagen III, COL3A1 (gene 1281)
Kind of test: BSK_hDFCGF_CollagenIII: BioMAP Diversity Plus: hDFCGF Assay for Collagen III Biomarker Activity (AID 2283056). To be noted: primary human foreskin fibroblasts; actives raise or lower the signal. The procedure, abridged:
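Human foreskin primary fibroblasts were exposed to test chemicals for 24 h, after which collagen III was quantified by ELISA. Activity was fitted bidirectionally against DMSO as negative control and baseline.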

Read-out in test [5]: Epidermal growth factor receptor (EGFR), EGFR (gene 1956)
The test can be described thus: BSK_hDFCGF_EGFR: BioMAP Diversity Plus: hDFCGF Assay for Epidermal growth factor receptor (EGFR) Biomarker Activity (AID 2283057). To be noted: primary human foreskin fibroblasts; actives raise or lower the signal. The method, boiled down: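 Cell-based multiplexed assay in primary human foreskin fibroblasts. EGFR is read by ELISA 24 h after treatment and compared with DMSO controls.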

Read-out in test [6]: Interleukin-8 (IL8), CXCL8 (gene 3576)
The test can be described thus: BSK_hDFCGF_IL8: BioMAP Diversity Plus: hDFCGF Assay for Interleukin-8 (IL8) Biomarker Activity (AID 2283058). To be noted: primary human foreskin fibroblasts; actives raise or lower the signal. The procedure, abridged: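 hDFCGF human dermal fibroblasts; 24 h chemical exposure; IL-8 by ELISA; bidirectional curve fit vs DMSO baseline; gain or loss of signal scored.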

Test [7] is described as follows: BSK_hDFCGF_Proliferation: Cell Proliferation Assessment in the BioMAP Diversity Plus: hDFCGF Assay (AID 2283059).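 Further: curves fitted for both rise and fall of signal versus DMSO baseline.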 To be noted: primary human foreskin fibroblasts. The procedure, abridged:
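Total protein read at 560 nm after 0.1% SRB staining of TCA-fixed human skin fibroblasts, […]. Activity is fitted in both directions relative to DMSO as baseline.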

Read-out in test [8]: Macrophage colony-stimulating factor (MCSF), CSF1 (gene 1435)
Kind of test: BSK_hDFCGF_MCSF: BioMAP Diversity Plus: hDFCGF Assay for Macrophage colony-stimulating factor (MCSF) Biomarker Activity (AID 2283060). To be noted: primary human foreskin fibroblasts; actives raise or lower the signal. The procedure, abridged:
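Human foreskin primary fibroblasts were treated with test chemical for 24 h, and M-CSF was then measured by ELISA. Data were fitted bidirectionally against DMSO as the negative control and activity baseline.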

Test [9] can be described thus: BSK_hDFCGF_SRB: Viability Assessment in the BioMAP Diversity Plus: hDFCGF Assay (AID 2283061).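 Further: cells exposed to compound for 24 h before the read.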 Particulars: primary human foreskin fibroblasts. The method, boiled down:
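Human foreskin primary fibroblasts were treated with compound and assessed 24 h after dosing. Total protein was measured by sulforhodamine B staining (0.1% SRB after 10% TCA fixation, 560 nm read) as a cytotoxicity marker, with bidirectional fitting against DMSO baseline.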

Read-out in test [10]: Monokine induced gamma interferon (MIG), CXCL9 (gene 4283)
The test can be described thus: BSK_hDFCGF_MIG: BioMAP Diversity Plus: hDFCGF Assay for Monokine induced gamma interferon (MIG) Biomarker Activity (AID 2283063). To be noted: primary human foreskin fibroblasts; actives raise or lower the signal. The procedure, abridged:
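ELISA read-out of MIG from primary human dermal fibroblasts 24 h post-dosing. Gain or loss of signal fitted bidirectionally, DMSO as baseline.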

Read-out in test [11]: Matrix Metallopeptidase 1 (MMP1), MMP1 (gene 4312)
The test can be described thus: BSK_hDFCGF_MMP1: BioMAP Diversity Plus: hDFCGF Assay for Matrix Metallopeptidase 1 (MMP1) Biomarker Activity (AID 2283064). Particulars: primary human foreskin fibroblasts; actives raise or lower the signal. The procedure, abridged:
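MMP1 levels quantified by ELISA 24 h after dosing human dermal fibroblast cultures, with parallel SRB total-protein staining for overt cytotoxicity. Data fitted in both directions against DMSO baseline.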

Read-out in test [12]: Vascular cell adhesion molecule 1 (VCAM1), VCAM1 (gene 7412)
The test can be described thus: BSK_hDFCGF_VCAM1: BioMAP Diversity Plus: hDFCGF Assay for Vascular cell adhesion molecule 1 (VCAM1) Biomarker Activity (AID 2283065).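 On AC50: VCAM-1 protein level quantified by ELISA after 24 h chemical exposure.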 To be noted: primary human foreskin fibroblasts; actives raise or lower the signal. The method, boiled down:
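Primary human foreskin fibroblasts (hDFCGF system) were dosed with chemical and VCAM-1 was measured by ELISA 24 h later. Bidirectional curve fitting used DMSO as negative control and activity baseline.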

Read-out in test [13]: Plasminogen activator inhibitor-1 (PAI1), SERPINE1 (gene 5054)
Kind of test: BSK_hDFCGF_PAI1: BioMAP Diversity Plus: hDFCGF Assay for Plasminogen activator inhibitor-1 (PAI1) Biomarker Activity (AID 2283066). Particulars: primary human foreskin fibroblasts; actives raise or lower the signal. The procedure, abridged: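 Human skin fibroblast cultures receive chemical for 24 h before PAI-1 is measured by ELISA; signal changes are fitted bidirectionally against DMSO-treated wells.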

Read-out in test [14]: Intercellular Adhesion Molecule 1 (ICAM1), ICAM1 (gene 3383)
Kind of test: BSK_KF3CT_ICAM1: BioMAP Diversity Plus: KF3CT Assay for Intercellular Adhesion Molecule 1 (ICAM1) Biomarker Activity (AID 2283067). Particulars: primary human keratinocytes with fibroblasts; actives raise or lower the signal. The method, boiled down: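 Human keratinocyte plus foreskin fibroblast primary co-culture was exposed to chemical for 24 h. ICAM-1 was then quantified by ELISA, and the data were fit bidirectionally against DMSO as the negative control and baseline.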

Test [15] can be described thus: BSK_KF3CT_SRB: Viability Assessment in the BioMAP Diversity Plus: KF3CT Assay (AID 2283069). Particulars: primary human keratinocytes with fibroblasts. The procedure, abridged: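 Cytotoxicity was gauged by SRB staining (0.1% SRB, 10% TCA fixation, 560 nm) of parallel cultures at 24 h. The cells were primary human skin keratinocytes co-cultured with fibroblasts, and activity was fitted in both directions against DMSO.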

Read-out in test [16]: Interleukin-1 alpha (IL1a), IL1A (gene 3552)
The test can be described thus: BSK_KF3CT_IL1a: BioMAP Diversity Plus: KF3CT Assay for Interleukin-1 alpha (IL1a) Biomarker Activity (AID 2283070). Particulars: primary human keratinocytes with fibroblasts; actives raise or lower the signal. The method, boiled down:
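IL-1a was detected by ELISA 24 h after chemical treatment of a co-culture of human skin keratinocytes and foreskin fibroblasts. Gain or loss of signal was fitted against the DMSO baseline.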

Read-out in test [17]: TIMP metallopeptidase inhibitor 2 (TIMP2), TIMP2 (gene 7077)
Kind of test: BSK_KF3CT_TIMP2: BioMAP Diversity Plus: KF3CT Assay for TIMP metallopeptidase inhibitor 2 (TIMP2) Biomarker Activity (AID 2283071). To be noted: primary human keratinocytes with fibroblasts; actives raise or lower the signal. The procedure, abridged: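 Measurements come from ELISA detection of TIMP-2 at 24 hours in a dosed human keratinocyte and foreskin fibroblast co-culture. DMSO serves as negative control and baseline.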

Read-out in test [18]: Transforming growth factor beta 1 (TGFb1), TGFB1 (gene 7040)
The test can be described thus: BSK_KF3CT_TGFb1: BioMAP Diversity Plus: KF3CT Assay for Transforming growth factor beta 1 (TGFb1) Biomarker Activity (AID 2283072). To be noted: primary human keratinocytes with fibroblasts; actives raise or lower the signal. The procedure, abridged:
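TGF-b1 ELISA on a 24 h dosed co-culture of human keratinocytes and foreskin fibroblasts; cytotoxicity tracked in parallel cultures by SRB staining.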

Read-out in test [19]: Interferon-gamma inducible Protein 10 (IP10), CXCL10 (gene 3627)
Kind of test: BSK_KF3CT_IP10: BioMAP Diversity Plus: KF3CT Assay for Interferon-gamma inducible Protein 10 (IP10) Biomarker Activity (AID 2283068). Particulars: primary human keratinocytes with fibroblasts; actives raise or lower the signal. The procedure, abridged:
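Human keratinocyte plus foreskin fibroblast primary co-culture exposed to test chemical for 24 h; IP-10 measured by ELISA. Concentration-response fitted bidirectionally against DMSO control as baseline.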

Structures are written as SMILES. Calls of active or inactive are those of the source. How the source made its calls: active means hit-call score of the fitted dose curve at least 0.9, where 1 is the maximum; inactive means score below 0.9.

As for `C#C[C@]1(O)CC[C@H]2[C@@H]3CCC4=CC(=O)CC[C@@H]4[C@H]3CC[C@@]21C`, the result in test [1], in test [2], in [3], in test [4], in [5] and in test [6] was inactive. The result in test [7], in test [8], in test [9], in test [10], in test [11] and in test [12] was inactive. Also, the result in test [13], in test [14], in test [15], in test [16], in [17] and in [18] was inactive.
For `c1ccc2c(c1)Cc1ccccc1-2`, the outcome in [1], in test [2], in test [3], in test [4], in test [5] and in test [6] was inactive. The result in test [7], in test [8], in test [9], in [10], in test [11] and in test [12] was inactive. The result in [13], in test [14], in test [19], in [15], in [16] and in test [17] was inactive. In addition, in test [18], the outcome was inactive.
Turning to `Cc1cc(CCN2CCN(c3nsc4ccccc34)CC2)cc2c1NC(=O)CC2(C)C`, the AC50 – broadly, the midpoint of the concentration-response curve, whichever way the signal moves – is 11.5 µM (active) in [1]; 31.1 µM (active) in [2]; 29.4 µM (active) in [3]; 9.12 µM (active) in [4]; 11.3 µM (active) in [6]; 7.83 µM (active) in test [7]. The half-maximal activity concentration (AC50) in [8] was 10.8 µM (active); in [9], 13.4 µM (active); in [10], 10.9 µM (active); in [11], 8.43 µM (active); in test [12], 5.57 µM (active); in test [13], 14.6 µM (active). The AC50 in test [14] was 29.6 µM (active); in test [19], 33.4 µM (active); in test [15], 11.7 µM (active); in test [16] it was 26.6 µM (active); in [17], 20 µM (active); in test [18] it was 13.2 µM (active). In addition, in test [5], the result was inactive.
Take `N#C[C@@H]1CC(F)(F)CN1C(=O)CNC1CC2CCC(C1)N2c1ncccn1` (stereo partly specified): the outcome in [1], in test [2], in test [3], in [4], in [5] and in test [6] was inactive. Further, the outcome in test [7], in test [8], in [9], in test [10], in test [11] and in test [12] was inactive. In addition, the result in [13], in test [14], in [15], in test [16], in [17] and in test [18] was inactive.
As for `CCOC(=O)CC(O)(CC(=O)OCC)C(=O)OCC`, the outcome in test [1], in test [2], in [3], in [4], in [5] and in test [6] was inactive. Moreover, the outcome in test [7], in [8], in test [9], in test [10], in [11] and in test [12] was inactive. The result in test [13], in test [14], in test [15], in test [16], in test [17] and in test [18] was inactive.
Regarding `CC[C@H](C)[C@@H](C(=O)O)n1sc2ccccc2c1=O`, the result in [1], in test [2], in test [3], in test [4], in test [5] and in [6] was inactive. In addition, the outcome in [7], in test [8], in [9], in test [10], in test [11] and in [12] was inactive. Besides, the outcome in test [13], in test [14], in [19], in test [15], in [16] and in test [17] was inactive. The result in test [18] was inactive.
